From PubChem
S1P3 antagonist = antagonists of human S1P3 receptor; Q99500; CHO S1P3 NFAT-BLA reporter, FRET fluorescence, antagonist mode; inhibition, % at 4.98 µM; actives 0.27% (n = 170,000); AID 485;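 active means inhibition above the plate cutoff, the mean inhibition of test wells on that plate plus 3 SD, cut at about 28% in these data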;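 further: cells challenged with S1P at its EC80 of 0.8 µM; blue over green emission ratio from cleaved BLA substrate after 4 h stimulation; 0% = S1P-stimulated wells and 100% = unstimulated DMSO-only wells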
EP2 mod = modulators of human EP2 prostaglandin E2 receptor. EP2-expressing cells, cAMP HTRF FRET, PGE2 co-stimulation. induction, % at 25 µM. actives 0.83% (n = 260,000). P43116;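 active means compounds whose cAMP rise, as percent of the full-agonist control response, exceeds 60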;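 further: rat C6 glioma line stably carrying human EP2 under a CMV promoter; the protocol text gives 20 µM as final concentration; 100% = response of wells given 1 µM PGE2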
Target sequence (P43116 whole entry, looked up): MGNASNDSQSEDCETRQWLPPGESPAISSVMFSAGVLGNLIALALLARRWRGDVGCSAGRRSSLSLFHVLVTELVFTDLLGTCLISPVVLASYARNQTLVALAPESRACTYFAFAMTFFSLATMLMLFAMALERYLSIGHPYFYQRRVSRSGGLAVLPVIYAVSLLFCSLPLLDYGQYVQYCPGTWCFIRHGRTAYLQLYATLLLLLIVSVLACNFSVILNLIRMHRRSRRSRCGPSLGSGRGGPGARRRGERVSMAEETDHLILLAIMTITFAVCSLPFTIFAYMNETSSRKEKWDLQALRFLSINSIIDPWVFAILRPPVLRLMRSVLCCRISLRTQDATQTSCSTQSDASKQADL
Cl transport mod = modulators of human KCC2 chloride dependent transport; actives 2.2% (n = 190,000); KCC2 cells, thallium flux FluoZin-2 fluorescence; Q9H2X9; B-score of Tl+ flux slope (higher = more flux/activation; lower = inhibition) at 10 µM;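 active means thallium flux slope and its plate-corrected score both differing from the plate sample mean at a set confidence after two filtering rounds, in either direction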;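 further: slope of fluorescence scaled to starting intensity during 10 to 20 s after thallium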
PGE2 EP2 inh = inhibitors of human EP2 prostaglandin E2 receptor. P43116. C6 glioma cells expressing human EP2, cAMP TR-FRET; cells stimulated with saturating PGE2. inhibition, % at 25 µM. actives 0.52% (n = 260,000). AID 1422;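 active means percent inhibition above 40 after rounding to a whole number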;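 further: rat C6 glioma host cells with rolipram phosphodiesterase inhibitor present; the protocol text gives 20 µM as final concentration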
An asterisk follows results filed as active; / = no result shown; ! = a repeat was not active. Hits are enriched below; roughly 3.1% of the tested compounds scored in any of these assays.

SMILES	S1P3 antagonist	EP2 mod	Cl transport mod	PGE2 EP2 inh
COCCn1nnnc1C(c1cccs1)N1CCC(O)CC1 (configuration not stated)	/	5	/	9
CC(/C=N/n1c(COc2ccccc2)n[nH]c1=S)=C\c1ccccc1	/	-5	7.8*	5
O=C1C=C(c2ccccc2)C(=O)N1Nc1ccccc1	/	-42	/	84*
Cc1cc2cc(C)c3nnc(SCC(=O)Nc4cccc(O)c4)n3c2cc1C	/	-24	/	7
Cc1cccc(-c2cc3nc4c(c(N5CCOCC5)n3n2)CCCC4)c1	51	61*	0.028	7
CCC(=O)Nc1ccc(NC(=O)c2ccc3c(c2)OCCO3)cc1	/	-65	/	9
Cc1ccc2oc(-c3ccc(NC(=O)c4ccncc4)cc3O)nc2c1	-21	-33	-0.3	3
CCSc1nc2c(c(=O)n1Cc1ccccc1)SC(C)C2 (configuration not stated)	-6	62*	-0.51	9
CCN(CC)CCN1C(=O)c2oc3ccccc3c(=O)c2C1c1cccc(Br)c1 (configuration not stated)	-9	4	24*	14
Cc1cc(-c2cn[nH]c2C2CCCN(C(=O)Cc3ccc4c(c3)OCO4)C2)on1 (configuration not stated)	/	-42	/	/
COc1ccc(Cn2c(=S)[nH]c3cc(OC)c(OC)cc3c2=O)cc1	-29	-29	5.6	2
CN(Cc1cc(C(C)(C)C)cc(Br)c1O)Cc1cc(C(C)(C)C)cc(Br)c1O	/	5	/	43*
O=C(CSc1nnc(C2CC2)n1CC1CCCO1)N1CCc2ccccc21 (configuration not stated)	/	-15	/	9
OC[C@@H]1O[C@H](n2cnc3c(/C=C(\O)c4ccccc4)ncnc32)[C@H](O)[C@H]1O	/	7	/	45*
Cc1cc(C)c2cc(CN(Cc3cccs3)Cc3nnnn3CCc3ccccc3)c(=O)[nH]c2c1	/	63*	/	10
CCOC(=O)Cc1csc(NC(=O)c2ccc(OC)c(OC)c2)n1	/	-12	-0.0054	6
O=C(c1cc(COc2ccc3ncccc3c2)on1)N1CCC(O)CC1	9	-31	-0.25	5
c1csc(C2=NN3C(C2)c2ccccc2OC3c2ccncc2)c1 (configuration not stated)	/	51	/	8
Cc1ccc(CN2C(=O)C(C)Oc3ccc(C)cc32)cc1 (configuration not stated)	/	83*	/	9
Cc1cc(/C=C/c2ccc3cc(N(C)C)ccc3[n+]2C)c(C)n1-c1ccccc1	/	-10	/	25
CCN(Cc1ccccc1)C(c1ccc(C)cc1)c1nnnn1C(C)(C)C (configuration not stated)	/	61*	-0.054	10
O=C1c2ccccc2C(O)(O)[C@@]1(O)[C@]1(O)C(=O)c2ccccc2C1(O)O	/	-41	/	73*
Cn1c(=O)c([N+](=O)[O-])c(Cl)c2ccccc21	5	-33	-1.1	95*
O=C1OC2(CCCCC2)OC(=O)C1=CNc1nccs1	17	17	1.2	9
CC1(C)Cc2c(sc3c2C2=NCCN2C=N3)CO1	/	/	7*	14
SMILES	S1P3 antagonist	EP2 mod	Cl transport mod	PGE2 EP2 inh
COc1ccc(C(=O)N2N=C(C(C)C)CC2(O)C(F)(F)F)cc1 (configuration not stated)	/	4	/	18
Cn1nc(C(=O)NCc2ccc(F)cc2)c2ccccc2c1=O	91*	7	0.77	7
COc1ccc(Cn2c(=S)[nH]c3ccsc3c2=O)cc1	0	-39	26*	5
CCOC(=O)c1c(NC(=O)CSc2nnc(C)c(=O)[nH]2)sc(C)c1-c1ccc(C)cc1	-1	27	-2.5	7
CCCCOC(=O)Nc1ccc(OC)cc1S(=O)(=O)N1CCOCC1	7	-4	-3.3*	2
COc1cccc(-c2nnc(Nc3nc4c(F)cccc4s3)o2)c1	-37	-4	39*	25
O=C(CSc1nnnn1C1CCCCC1)Nc1nc(-c2ccc(Cl)cc2)cs1	/	-47	/	10
O=C(Nc1ccccc1)N1CCSc2cc(Cl)ccc21	/	17	1.6	1
FC(F)(F)c1cccc(NC(=S)NNC(=S)Nc2ccc(Cl)cc2)c1	-1	-16	-2.2	7
CSc1ccc(N/N=C(/C#N)S(=O)(=O)C(C)(C)C)cc1	-11	-22	-4.6*	7
Cc1c(NC(=O)Nc2c(Cl)cccc2Cl)c(=O)n(-c2ccccc2)n1C	-2	11	-0.037	48*!
S=C(Nc1ccc(Cl)cc1Cl)Nc1ccccc1Oc1ccccc1	/	24	25*	19
CCCCc1c(C)nc2ccccc2c1SCCC(=O)O	-15	48	-2.1	7
CCn1c(=O)c(C(=O)Nc2ccccc2C(F)(F)F)c(O)c2ccccc21	/	1	/	4
N#CSc1cnc(N)s1	/	-120	/	111*
C/C(=N\NC(=O)c1ccc2c(c1)OCO2)c1ccco1	8	-23	2.6	1
